TDP1 cell noCPT = qHTS for Inhibitors of human tyrosyl-DNA phosphodiesterase 1 (TDP1): qHTS in cells in absence of CPT | 420,000 compounds, 15% hits | Potency, µM (titrated, usually from 46.2 µM), most hits filed as inhibitors | DT40 Tdp1-/- hTDP1 cells, no CPT, ATP luminescence, 48 h; also: nearly all actives have a fitted effect of over 55% in size
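Luminescent ATP content (CellTiter-Glo) served as the growth readout. Knockout chicken DT40 cells expressing human TDP1 were exposed to compounds without camptothecin for a minimum 48 hr at 37 °C.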
TGFb inhibitor = blocks TGF-b signaling | Potency, µM (top dose mostly 46.1 µM), hits mostly inhibitors | 410,000 compounds, 1.2% hits | HepG2 CAGA-GFP TGF-b/SMAD3 reporter, GFP fluorescence, 18 h; TGF-beta stimulated, 500 pg/mL final; also: nearly all actives have a fitted effect of over 65% in size
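Read-out: total well GFP (ex488/em500-530) summed from mean per-cell fluorescence. Cells: HEPG2 CAGA-GFP, 1% FBS DMEM, 18 h at 37 degrees C with 500 pg/mL final TGF-beta. Unstimulated wells served as the full-inhibition control; stimulated DMSO wells = 0%.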
DT40 TDP1 CPT = growth inhibition of DT40 Tdp1-/-;hTDP1 cells with camptothecin (screen for TDP1 inhibitors). Potency, µM (top dose mostly 46.2 µM), actives largely listed as inhibitors. 420,000 compounds, 12% hits. chicken DT40 Tdp1-/-;hTDP1 cells + 20 nM CPT, ATP luminescence, 48 h; also: nearly all actives have a fitted effect of over 55% in size
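Chicken DT40 Tdp1-/- cells stably complemented with human TDP1 were seeded at 400 cells/well in medium containing 20 nM camptothecin, exposed to pin-transferred compounds, and grown at 37 °C for at least 48 hr. Viability was read as ATP luminescence.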
S-ASM inh = inhibitors of human secretory acid sphingomyelinase; P17405; 340,000 compounds, 0.006% hits; placental ASM, HMU-PC fluorogenic substrate, 60 min; Potency, µM (titrated, usually from 57.5 µM), actives largely listed as inhibitors
Target sequence (P17405 47-631 limits assumed): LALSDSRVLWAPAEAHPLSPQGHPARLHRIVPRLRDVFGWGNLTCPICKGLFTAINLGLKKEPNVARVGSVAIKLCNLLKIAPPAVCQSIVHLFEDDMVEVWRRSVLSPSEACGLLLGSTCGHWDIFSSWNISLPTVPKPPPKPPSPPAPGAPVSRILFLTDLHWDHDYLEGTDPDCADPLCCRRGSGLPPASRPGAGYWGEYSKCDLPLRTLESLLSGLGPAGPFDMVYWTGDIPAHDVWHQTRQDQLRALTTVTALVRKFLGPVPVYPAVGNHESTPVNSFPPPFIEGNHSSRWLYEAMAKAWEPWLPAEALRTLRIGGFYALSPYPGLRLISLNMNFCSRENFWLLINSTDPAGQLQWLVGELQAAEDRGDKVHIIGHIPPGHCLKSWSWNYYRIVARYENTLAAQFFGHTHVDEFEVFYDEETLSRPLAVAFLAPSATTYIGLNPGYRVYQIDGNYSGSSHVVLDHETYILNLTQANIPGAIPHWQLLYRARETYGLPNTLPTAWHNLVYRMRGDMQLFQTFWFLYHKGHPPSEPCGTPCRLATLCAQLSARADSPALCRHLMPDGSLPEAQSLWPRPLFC
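Human placenta-derived ASM preincubated with compound 10 min at room temperature, then reacted with 9 uM (final) fluorogenic HMU-PC substrate for 60 min at 37 C. Stop solution raises pH to 10; fluorescence read at Ex 386/Em 447 nm.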
IL-1B inflam inh = blocks inflammasome-driven IL-1 beta release; THP-1 LPS/ATP IL-1B secretion, AlphaLISA, 16 h; active compounds read low; activity change, % at 57.5 µM; 360,000 compounds, 4.7% hits; in the data active = activity change below about -50%; inconclusive = mostly about -30% to -49%
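THP-1 cells pretreated 1 hr with compounds (up to 57.5 uM final), then stimulated with LPS (250 ng/mL final) plus ATP (1.25 mM final); secreted IL-1B measured by AlphaLISA after 16 hr, decreased signal indicating inhibition.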
HepG2 viability = counter-screen for TGF-b inhibitors: cytotoxicity in HepG2 cells | HepG2 CAGA-GFP viability, ATP luminescence, 18 h | Potency, µM (doses to about 46.1 µM), hits mostly cytotoxic | 410,000 compounds, 0.76% hits
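HepG2 CAGA-GFP cells (1000/well, DMEM with 1% FBS) received compound, then TGF-beta at 500 pg/mL final, and were incubated 18 hours at 37 degrees C. Viability was read by CellTiter-Glo luminescence. Media-only wells were set as complete cell-killing and DMSO as no toxicity.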
Hits are given with their value. Hits are enriched below; roughly 19% of the tested compounds scored in any of these assays. Unless noted, calls follow the shape of the dose curve; as a rule, active = well fitted curve in the direction sought with a large enough effect; inconclusive = small, poorly fitted or top-dose-only effect, or another doubt; inactive = no such curve, though single readings can be large; an effect the other way counts as inactive or inconclusive.

O=S(=O)(c1ccc2c(c1)CCCC2)N1CCN(c2nc(-c3cccs3)nc3ccccc23)CC1 was read as TDP1 cell noCPT inconclusive, TGFb inhibitor inactive, DT40 TDP1 CPT inconclusive and HepG2 viability inactive.
For CC(C)(C)N1C(=O)c2ccc(C(=O)Nc3ccc(O)cc3)cc2C1=O the results were TDP1 cell noCPT 16.4µM, TGFb inhibitor inactive, DT40 TDP1 CPT inconclusive, S-ASM inh inactive, IL-1B inflam inh inconclusive and HepG2 viability inactive.
`O=C(Nc1ccc(C(O)c2ccccc2)cc1)[C@@H]1O[C@H](CO)[C@H](O)[C@H](O)[C@H]1O` (stereo partly drawn) gave TDP1 cell noCPT inactive, TGFb inhibitor inactive, DT40 TDP1 CPT inactive, IL-1B inflam inh inactive and HepG2 viability inactive.
Screening Brc1ccc(OCCCCCN2CCOCC2)cc1 returned TDP1 cell noCPT inactive, TGFb inhibitor inactive, DT40 TDP1 CPT inactive, S-ASM inh inactive, IL-1B inflam inh -59.0 and HepG2 viability inactive.
Screening N#CCCn1cc(C(=O)O)c(-c2ccc3ccccc3c2)n1 returned TDP1 cell noCPT inactive, TGFb inhibitor inactive, DT40 TDP1 CPT inactive, S-ASM inh inactive, IL-1B inflam inh inactive and HepG2 viability inactive.
Screening CC(C(=O)N1CCN(Cc2ccccc2)CC1)c1ccc([N+](=O)[O-])cc1 (stereo not drawn) returned TDP1 cell noCPT inactive, TGFb inhibitor inactive, DT40 TDP1 CPT inactive, S-ASM inh inactive, IL-1B inflam inh inactive and HepG2 viability inactive.
Cc1ccn2c(=O)c(C(=O)NCCCN3CCCCC3C)c(O)nc2c1 (stereo not drawn) was read as TDP1 cell noCPT inactive, TGFb inhibitor inactive, DT40 TDP1 CPT inactive, S-ASM inh inactive, IL-1B inflam inh inactive and HepG2 viability inactive.
Screening COc1ccc(CC(=O)Nc2cc3oc4ccccc4c3cc2OC)cc1 returned TDP1 cell noCPT inconclusive, TGFb inhibitor inactive, DT40 TDP1 CPT inconclusive, S-ASM inh inactive, IL-1B inflam inh inconclusive and HepG2 viability inactive.
O=C(Nc1ccnn1C1CCN(Cc2ccc(CO)o2)CC1)c1ccc2c(c1)OCO2 was read as TDP1 cell noCPT inactive, TGFb inhibitor inactive, DT40 TDP1 CPT inactive, S-ASM inh inactive, IL-1B inflam inh inactive and HepG2 viability inactive.
Screening COc1ccc(C(=O)Nc2ccc(S(=O)(=O)Nc3cc(C)nc(C)n3)cc2)c(OC)c1 returned TDP1 cell noCPT 23µM, TGFb inhibitor inactive, DT40 TDP1 CPT 21µM, S-ASM inh inactive, IL-1B inflam inh inactive and HepG2 viability inactive.
Screening CN(CC(=O)Nc1ccc(Cl)c(Cl)c1)CC(=O)N1CCCCCC1 returned TDP1 cell noCPT 25.9µM, TGFb inhibitor inactive, DT40 TDP1 CPT inconclusive, IL-1B inflam inh inactive and HepG2 viability inactive.
COC(=O)[C@]1(Sc2ccc(OC)cc2)CC(=O)N[C@@H]1c1ccccc1 was read as TDP1 cell noCPT 18µM, DT40 TDP1 CPT inconclusive and IL-1B inflam inh inactive.
`C[C@@H]1CN([C@H](C)CO)C(=O)c2cc(NC(=O)c3ccncc3)ccc2O[C@@H]1CN(C)C(=O)Nc1ccccc1` gave TDP1 cell noCPT inactive, TGFb inhibitor inactive, DT40 TDP1 CPT inactive, S-ASM inh inactive, IL-1B inflam inh inactive and HepG2 viability inactive.
O=C(CSc1nnc(C2CCCCC2)n1-c1ccccc1)NCc1ccco1 was read as TDP1 cell noCPT 8.2µM, TGFb inhibitor inactive, DT40 TDP1 CPT inconclusive, S-ASM inh inactive, IL-1B inflam inh inactive and HepG2 viability inactive.
For C[n+]1ccc(/C=C/c2ccc(C=S)cc2)c2ccccc21 the results were TDP1 cell noCPT 3.16µM, TGFb inhibitor inactive, DT40 TDP1 CPT 3.98µM and HepG2 viability inactive.
Screening C=C(C(=O)Nc1ccccc1)c1ccc(C)cc1 returned TDP1 cell noCPT inactive, TGFb inhibitor inactive, DT40 TDP1 CPT inconclusive, S-ASM inh inactive, IL-1B inflam inh inactive and HepG2 viability inactive.
`CCCCC(=O)N(C)c1c(CC)nc2c(OCC(=O)c3ccc(Cl)cc3Cl)cccn12` gave TDP1 cell noCPT inconclusive, TGFb inhibitor inconclusive, DT40 TDP1 CPT 23µM and HepG2 viability inactive.
`Cc1ccc(C(=O)CC(=O)c2cc(Cl)ccc2O)cc1` gave TDP1 cell noCPT 4.6µM, TGFb inhibitor inconclusive, DT40 TDP1 CPT 6.5µM, S-ASM inh inactive, IL-1B inflam inh inactive and HepG2 viability inactive.
For COc1ccc(CNC[C@@H](CCCCN(C)Cc2ccc(OC)cc2)N2C[C@H](c3ccccc3)N(CCc3ccc(Cl)c(Cl)c3)C(=O)C2=O)cc1 the results were TDP1 cell noCPT 4.1µM, TGFb inhibitor inconclusive, DT40 TDP1 CPT inconclusive, S-ASM inh inactive, IL-1B inflam inh inconclusive and HepG2 viability inactive.
Screening CC(C)OC(=O)c1c2c(n3ccccc13)C(=O)c1ccccc1C2=O returned TDP1 cell noCPT 13µM, TGFb inhibitor inconclusive, DT40 TDP1 CPT 15µM, S-ASM inh inactive, IL-1B inflam inh inactive and HepG2 viability inactive.
For O=C(Nc1cccnc1)c1ccccc1F the results were TDP1 cell noCPT inactive, TGFb inhibitor inactive, DT40 TDP1 CPT inactive, S-ASM inh inactive, IL-1B inflam inh inactive and HepG2 viability inactive.
`CCn1nc(C)c(/C=N\NC(=O)c2ccc3c(c2)OCO3)c1C` gave TDP1 cell noCPT inactive, TGFb inhibitor inactive, DT40 TDP1 CPT inactive, S-ASM inh inactive, IL-1B inflam inh inactive and HepG2 viability inactive.
For CCn1cc2nc(SCC(=O)Nc3ccc(C)cc3C)n(Cc3ccc(C)cc3)c(=O)c2n1 the results were TDP1 cell noCPT 5.17µM, TGFb inhibitor inactive, DT40 TDP1 CPT 3.66µM and HepG2 viability inactive.
O=C1[C@H](c2ccccc2)[C@@H](c2ccccc2)N1c1ccncc1 was read as TDP1 cell noCPT inconclusive, TGFb inhibitor inactive, DT40 TDP1 CPT 15µM, S-ASM inh inactive, IL-1B inflam inh inactive and HepG2 viability inactive.
Screening COc1ccc(CN2CCS(=O)(=O)CC2)cc1OC returned TDP1 cell noCPT inactive, TGFb inhibitor inactive, DT40 TDP1 CPT inactive, S-ASM inh inactive, IL-1B inflam inh inactive and HepG2 viability inactive.
`CCOC(=O)N1CCN(C(=O)CN2C(=O)/C(=C\c3cccc(OC)c3)SC2=S)CC1` gave TDP1 cell noCPT 8.9µM, TGFb inhibitor inactive, DT40 TDP1 CPT 7.9µM and HepG2 viability inactive.
COc1ccc(C(=O)Nc2nc(CC(=O)NCCc3ccccc3OC)cs2)cc1 was read as TDP1 cell noCPT inconclusive, TGFb inhibitor inconclusive, DT40 TDP1 CPT inconclusive, S-ASM inh inactive, IL-1B inflam inh inactive and HepG2 viability inactive.

Screening results (PubChem BioAssay)
